In the library only some 4.1% were active in any assay of this set; here they are far more common.
RecA splice inh = blocks M. tuberculosis RecA intein splicing; hit rate 0.75% among 290,000; AID 2221; P9WHJ3; cell-free RecA intein splicing, fluorescence; inhibition, % (no concentration beside the values); in the data active = inhibition above about 30%
Target sequence (P9WHJ3 whole entry, looked up, canonical isoform): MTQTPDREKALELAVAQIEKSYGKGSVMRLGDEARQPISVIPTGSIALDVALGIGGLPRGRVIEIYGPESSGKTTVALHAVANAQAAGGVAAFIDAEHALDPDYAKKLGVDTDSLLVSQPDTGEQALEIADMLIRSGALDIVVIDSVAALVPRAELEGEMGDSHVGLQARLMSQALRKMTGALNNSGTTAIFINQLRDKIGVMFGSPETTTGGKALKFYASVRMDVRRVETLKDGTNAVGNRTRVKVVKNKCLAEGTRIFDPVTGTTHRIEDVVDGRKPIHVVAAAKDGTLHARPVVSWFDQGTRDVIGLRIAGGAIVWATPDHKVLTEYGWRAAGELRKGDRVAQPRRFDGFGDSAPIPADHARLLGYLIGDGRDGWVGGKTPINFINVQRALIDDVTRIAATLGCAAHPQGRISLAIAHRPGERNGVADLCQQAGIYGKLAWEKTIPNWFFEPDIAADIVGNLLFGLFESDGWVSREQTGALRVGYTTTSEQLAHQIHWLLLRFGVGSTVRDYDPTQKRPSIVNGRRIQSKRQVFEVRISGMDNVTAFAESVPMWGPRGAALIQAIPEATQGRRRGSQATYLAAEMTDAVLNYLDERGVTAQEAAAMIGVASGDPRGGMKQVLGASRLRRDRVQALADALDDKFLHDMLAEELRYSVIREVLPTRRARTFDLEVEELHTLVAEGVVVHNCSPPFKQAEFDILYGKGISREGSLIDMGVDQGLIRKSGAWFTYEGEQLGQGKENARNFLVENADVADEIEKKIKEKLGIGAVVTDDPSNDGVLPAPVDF
BH1578 lux ind = quorum light induction in luxS cqsA deficient V. cholerae | activation, % at 18.7 µM | V. cholerae BH1578 lux reporter, luminescence, 6 h | hit rate 0.16% among 350,000; in the data active = activation mostly above about 9.7%, no sharp cut-off
GDH-TPI counter = GDH-TPI coupled enzyme inhibition counter-screen; GDH-TPI coupled enzyme counterscreen, NADH absorbance; inhibition, % at 4.8 µM; hit rate 1.2% among 360,000; AID 588335; in the data active = inhibition above about 30%
Rv3671c inh = inhibitors of M. tuberculosis serine protease Rv3671c. AID 2606. inhibition, % at 5.96 µM. P9WHR9. hit rate 0.048% among 320,000; in the data active = inhibition above about 38%;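 also: extracellular domain of Rv3671c used as enzyme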
Mtb FBA inh = inhibitors of M. tuberculosis fructose-bisphosphate aldolase; P9WQA3; purified M. tuberculosis FBA, fluorescence read-out; inhibition, % at 1 µM; hit rate 2.3% among 360,000; AID 588726; in the data active = inhibition above about 27%
Mtb UGM inh = blocks M. tuberculosis UGM enzyme. hit rate 0.06% among 320,000. purified UGM, fluorescence polarization probe displacement. P9WIQ1. inhibition, % at 10 µM; in the data active = inhibition above about 10%, passing the limit was not always enough
Numbers stand for hits.

Results for CCN(CC)CCn1cnc2c([nH]c3cccc(OC)c32)c1=O ?
RecA splice inh: inactive; BH1578 lux ind: inactive; GDH-TPI counter: inactive; Rv3671c inh: inactive; Mtb FBA inh: 103; Mtb UGM inh: inactive

How did COc1ccc(C2CC(c3ccc(F)cc3)=NN2c2ccccc2)cc1OC (centres undefined) do in these assays?
RecA splice inh: inactive; BH1578 lux ind: inactive; GDH-TPI counter: inactive; Rv3671c inh: inactive; Mtb FBA inh: inactive; Mtb UGM inh: inactive

How did CCc1nnc(NC(=O)/C=C/c2ccco2)s1 do in these assays?
BH1578 lux ind: inactive; GDH-TPI counter: 47.1; Rv3671c inh: inactive; Mtb FBA inh: inactive; Mtb UGM inh: inactive

What do the screens show for `CCOC(=O)c1[nH]c2cc3c(cc2c1NC(=O)CN1CCN(CCO)CC1)OCO3`?
RecA splice inh: inactive; BH1578 lux ind: inactive; GDH-TPI counter: 46; Rv3671c inh: inactive; Mtb FBA inh: 130; Mtb UGM inh: inactive

How did COc1cccc(NC(=O)C2(C)CCCN2C(=O)C(C)C)c1 (centres undefined) do in these assays?
BH1578 lux ind: inactive; GDH-TPI counter: inactive; Mtb FBA inh: inactive

How did COc1cccc2[nH]c3c(=O)[nH]cnc3c12 do in these assays?
RecA splice inh: inactive; BH1578 lux ind: inactive; GDH-TPI counter: inactive; Mtb FBA inh: 133; Mtb UGM inh: inactive

Results for Cc1cc(-c2ccc(F)cc2)nc2cc(C(N)=O)nn12 ?
RecA splice inh: inactive; BH1578 lux ind: inactive; GDH-TPI counter: inactive; Rv3671c inh: inactive; Mtb FBA inh: inactive; Mtb UGM inh: inactive

How did Cc1ccc2nc3c(cc(C(=O)NCC4CCCO4)c(=N)n3CCCOC(C)C)c(=O)n2c1 (centres undefined) do in these assays?
RecA splice inh: inactive; BH1578 lux ind: inactive; GDH-TPI counter: inactive; Rv3671c inh: inactive; Mtb FBA inh: active

What do the screens show for `C[C@H](CO)N1C[C@H](C)[C@@H](CN(C)C(=O)NC2CCCCC2)Oc2c(NC(=O)Cc3ccccc3)cccc2C1=O`?
BH1578 lux ind: inactive; GDH-TPI counter: inactive; Rv3671c inh: inactive; Mtb FBA inh: inactive; Mtb UGM inh: inactive

How did CCOc1cccc(Nc2cc3n(c(=O)n2)CCc2cc(OC)c(OC)cc2-3)c1 do in these assays?
RecA splice inh: inactive; GDH-TPI counter: inactive; Rv3671c inh: inactive; Mtb FBA inh: inactive; Mtb UGM inh: inactive

Results for Cc1ccc2nc(NCC(=O)NN)nc(-c3ccccc3)c2c1 ?
RecA splice inh: inactive; BH1578 lux ind: inactive; GDH-TPI counter: inactive; Rv3671c inh: inactive; Mtb FBA inh: inactive; Mtb UGM inh: inactive

Results for COCc1c(C(=O)N/N=C/c2c[nH]c3ccccc23)nnn1-c1nonc1N ?
RecA splice inh: inactive; BH1578 lux ind: inactive; GDH-TPI counter: 44; Rv3671c inh: inactive; Mtb FBA inh: inactive; Mtb UGM inh: inactive

How did CCOc1ccc(C(=O)C(C)OC(=O)Cn2[nH]c(=O)c3ccccc3c2=O)cc1 (centres undefined) do in these assays?
BH1578 lux ind: inactive; GDH-TPI counter: inactive; Rv3671c inh: inactive; Mtb FBA inh: inactive; Mtb UGM inh: inactive

How did CN(Cc1ccccc1)C(=O)c1cccc(NC(=O)Cc2ccc(NC(=O)C3CCCN(C(=O)C4CC4)C3)cc2)c1 (centres undefined) do in these assays?
BH1578 lux ind: inactive; GDH-TPI counter: inactive; Mtb FBA inh: inactive

Results for COc1ccc(/C=C/C(=O)Nc2cccc(C(C)=O)c2)cc1 ?
RecA splice inh: inactive; BH1578 lux ind: inactive; GDH-TPI counter: 33; Rv3671c inh: inactive; Mtb FBA inh: inactive; Mtb UGM inh: inactive

What do the screens show for `CC(C)[C@H](NC(=O)c1ccccc1)C(=O)OCC(=O)NCc1ccc2c(c1)OCO2`?
BH1578 lux ind: inactive; GDH-TPI counter: inactive; Rv3671c inh: inactive; Mtb FBA inh: inactive; Mtb UGM inh: inactive

How did CCc1ccc(/C=N\NC(=O)c2ccc(Br)o2)s1 do in these assays?
RecA splice inh: inactive; BH1578 lux ind: inactive; GDH-TPI counter: 47; Rv3671c inh: inactive; Mtb FBA inh: inactive; Mtb UGM inh: inactive

How did O=C(N/N=C/c1ccc(Sc2ccccn2)o1)c1cc2ccccc2cc1O do in these assays?
RecA splice inh: inactive; BH1578 lux ind: inactive; GDH-TPI counter: 51; Rv3671c inh: inactive; Mtb FBA inh: inactive; Mtb UGM inh: inactive

Results for CC1(C(=O)NS(=O)(=O)c2cccc(Cl)c2)CCN1C(=O)Cc1ccc(Cl)cc1Cl (centres undefined) ?
BH1578 lux ind: inactive; GDH-TPI counter: inactive; Mtb FBA inh: inactive

What do the screens show for `Cc1c(NC(=O)CSc2nnc(-c3ccccc3F)o2)c(=O)n(-c2ccccc2)n1C`?
BH1578 lux ind: inactive; GDH-TPI counter: inactive; Mtb FBA inh: inactive

How did O=C(O)c1ccc(N/N=C/c2ccc(-c3cccc(Cl)c3)o2)cc1 do in these assays?
RecA splice inh: inactive; BH1578 lux ind: inactive; GDH-TPI counter: 46; Rv3671c inh: inactive; Mtb FBA inh: inactive; Mtb UGM inh: inactive

Results for Cc1ccc(C)c(OCC(=O)Nc2ccccc2C(=O)N2CCOCC2)c1 ?
RecA splice inh: inactive; BH1578 lux ind: inactive; GDH-TPI counter: inactive; Rv3671c inh: inactive; Mtb FBA inh: inactive; Mtb UGM inh: inactive

How did COc1ccc(C2Nc3ccccc3C(=O)N2NS(=O)(=O)c2ccccc2)cc1 (centres undefined) do in these assays?
RecA splice inh: inactive; BH1578 lux ind: inactive; GDH-TPI counter: inactive; Rv3671c inh: inactive; Mtb FBA inh: inactive; Mtb UGM inh: inactive

What do the screens show for `Cc1cc(C)n2nc3nc(N4CCCCC4)nc(-c4ccco4)c3c2n1`?
RecA splice inh: inactive; BH1578 lux ind: inactive; GDH-TPI counter: inactive; Rv3671c inh: inactive; Mtb FBA inh: 38; Mtb UGM inh: inactive

What do the screens show for `COc1cc(C=O)ccc1OC(=O)Nc1ccccc1`?
RecA splice inh: inactive; BH1578 lux ind: inactive; GDH-TPI counter: 52; Rv3671c inh: inactive; Mtb FBA inh: inactive; Mtb UGM inh: inactive

How did COc1ccccc1-c1nnc(SCC(=O)Nc2oc(C)c3c(C)n[nH]c(=O)c23)n1C do in these assays?
RecA splice inh: inactive; BH1578 lux ind: inactive; GDH-TPI counter: inactive; Rv3671c inh: inactive; Mtb FBA inh: inactive; Mtb UGM inh: inactive

Results for NC(=O)N=Nc1c2[nH]c3ccccc3nc-2c2ccccc12 ?
RecA splice inh: inactive; BH1578 lux ind: inactive; GDH-TPI counter: 36; Rv3671c inh: inactive; Mtb FBA inh: inactive; Mtb UGM inh: inactive

What do the screens show for `c1ccc2c(c1)NC1(CCCCC1)n1c-2nc2ccccc21`?
RecA splice inh: inactive; BH1578 lux ind: inactive; GDH-TPI counter: inactive; Rv3671c inh: inactive; Mtb FBA inh: 152.9; Mtb UGM inh: inactive

Results for O=C(N/N=C/c1ccc2c(c1)OCO2)c1sc2cc(Cl)ccc2c1Cl ?
RecA splice inh: inactive; BH1578 lux ind: inactive; GDH-TPI counter: inactive; Rv3671c inh: inactive; Mtb FBA inh: inactive; Mtb UGM inh: inactive

What do the screens show for `CCCOc1ccc(C2C(C(=O)OC)=CN(CCOC)C=C2C(=O)OC)cc1`?
RecA splice inh: inactive; GDH-TPI counter: inactive; Rv3671c inh: inactive; Mtb FBA inh: active; Mtb UGM inh: inactive

Results for O=C1OCC(c2ccccc2)=C1c1ccc(S(=O)(=O)N2CCOCC2)s1 ?
RecA splice inh: inactive; BH1578 lux ind: 17; GDH-TPI counter: inactive; Rv3671c inh: inactive; Mtb FBA inh: inactive; Mtb UGM inh: inactive

How did COc1ccc(OCc2cc(C(=O)N(C)CCC3CCOCC3)no2)c(Cl)c1 do in these assays?
RecA splice inh: inactive; BH1578 lux ind: inactive; GDH-TPI counter: inactive; Rv3671c inh: inactive; Mtb FBA inh: inactive; Mtb UGM inh: inactive

What do the screens show for `N=c1c(S(=O)(=O)c2ccc(Br)cc2)cc2c(=O)n3ccccc3nc2n1CCN1CCOCC1`?
BH1578 lux ind: inactive; GDH-TPI counter: inactive; Mtb FBA inh: active

Bioassay records: PubChem BioAssay, several laboratories
